Source: PubChem
USP30 inh: inhibitors of human USP30 deubiquitinase; Ubiquitin carboxyl-terminal hydrolase 30 (Homo sapiens), Q70CQ3; purified USP30, Ub-rhodamine cleavage fluorescence; inhibition, % at 25 µM; 47,000 compounds, 5.3% hits
USP28 block: inhibitors of human USP28 deubiquitinase | Ubiquitin carboxyl-terminal hydrolase 28 (Homo sapiens), Q96RU2 | purified USP28, Ub-rhodamine cleavage fluorescence, 30 min | inhibition, % at 25 µM | 47,000 compounds, 3% hits
Target sequence (Q96RU2 whole entry, looked up): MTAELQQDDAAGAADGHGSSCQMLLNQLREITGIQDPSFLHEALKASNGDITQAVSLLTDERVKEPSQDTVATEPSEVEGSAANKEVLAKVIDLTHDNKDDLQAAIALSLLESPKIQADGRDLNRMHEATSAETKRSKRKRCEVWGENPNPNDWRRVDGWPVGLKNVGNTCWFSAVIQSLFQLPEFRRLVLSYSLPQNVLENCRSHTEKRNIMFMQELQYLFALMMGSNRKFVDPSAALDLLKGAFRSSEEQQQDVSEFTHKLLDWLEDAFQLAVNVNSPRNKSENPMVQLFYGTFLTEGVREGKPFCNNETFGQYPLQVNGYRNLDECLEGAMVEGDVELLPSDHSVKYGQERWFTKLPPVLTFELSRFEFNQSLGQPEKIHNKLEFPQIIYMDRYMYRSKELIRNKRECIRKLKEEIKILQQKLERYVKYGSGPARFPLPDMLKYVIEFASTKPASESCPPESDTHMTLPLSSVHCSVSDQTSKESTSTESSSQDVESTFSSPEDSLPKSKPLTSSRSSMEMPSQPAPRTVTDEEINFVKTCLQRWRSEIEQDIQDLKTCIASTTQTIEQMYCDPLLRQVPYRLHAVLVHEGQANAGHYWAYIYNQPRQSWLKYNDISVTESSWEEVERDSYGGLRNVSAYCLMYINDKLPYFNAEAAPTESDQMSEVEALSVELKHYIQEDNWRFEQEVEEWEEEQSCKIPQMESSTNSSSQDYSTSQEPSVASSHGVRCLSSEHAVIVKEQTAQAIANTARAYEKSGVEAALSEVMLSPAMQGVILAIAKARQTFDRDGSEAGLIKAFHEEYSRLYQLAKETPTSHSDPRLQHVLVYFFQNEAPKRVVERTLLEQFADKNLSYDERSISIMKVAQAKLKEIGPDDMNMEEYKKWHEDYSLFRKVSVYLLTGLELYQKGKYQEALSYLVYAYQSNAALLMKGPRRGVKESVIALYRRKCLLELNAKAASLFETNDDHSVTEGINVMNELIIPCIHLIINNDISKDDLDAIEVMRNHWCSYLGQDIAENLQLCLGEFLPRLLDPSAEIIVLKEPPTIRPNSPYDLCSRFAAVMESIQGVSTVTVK
USP17 inh: inhibitors of human USP17 deubiquitinase | inhibition, % at 50 µM | purified USP17, Ub-rhodamine cleavage fluorescence, 3 h | 47,000 compounds, 6.5% hits | AID 1645855, 2021 | Ubiquitin carboxyl-terminal hydrolase 17-like protein 5 (Homo sapiens), A8MUK1
USP8 block: inhibitors of human USP8 deubiquitinase. Ubiquitin carboxyl-terminal hydrolase 8 (Homo sapiens), P40818. 47,000 compounds, 4.2% hits. AID 1645853, 2021. purified USP8, Ub-rhodamine cleavage fluorescence, 30 min. inhibition, % at 20 µM
The depositor's hits bear a star; / = not tested or not shown. Sampled rows, rich in hits. Any-hit rate of the full collection: about 14%. Cut-off read from the data, not from the text of the source: active = inhibition above about 30%; inactive = the rest.

SMILES	USP30 inh	USP28 block	USP17 inh	USP8 block
CCOC(=O)C1CCN(C(=O)CCC(=O)Nc2ccc(Oc3ccccc3)cc2)CC1	33.9*	8.2	21.1	13.8
CCn1c(CNc2ccc(C)cc2)nnc1SCC(=O)Nc1ccc(C(=O)OC)cc1	8.0	42.4*	24.0	2.6
Cn1c(SCc2ccccc2)nnc1-c1csc(-c2ccccc2)n1	52.7*	41.4*	37.9*	21.6
CC1Cc2ccccc2N1S(=O)(=O)c1cccc(C(=O)NCc2ccc3c(c2)OCO3)c1 (stereo not given)	-2.8	-7.8	19.0	38.6*
CCOc1ccc2[nH]c(=O)c(CN(Cc3cccs3)C(=O)C3CCCCC3)cc2c1	18.5	13.0	11.4	12.3
CC1CC(=O)Nc2cc(S(=O)(=O)CCC(=O)N3CCc4ccccc4C3)ccc2S1 (stereo not given)	-33.2	6.9	-17.9	-20.7
Cc1ccc(C)c(Cn2nnc3c(=O)[nH]c(C4CCN(S(=O)(=O)c5ccc(S(=O)(=O)N6CCOCC6)cc5)CC4)nc32)c1	33.2*	15.5	40.4*	55.8*
COc1ccc(NC(=O)CCN2C(=O)[C@@H]3Cc4ccccc4CN3C2=O)cc1	5.4	-1.4	-1.5	-21.5
COc1ccc2c(c1)C(=O)C/C(=C\c1ccc(Cl)cc1)C2	19.8	15.6	19.6	20.6
COc1cccc(CC(=O)N2CCC([C@@H]3C[C@H](C(F)F)n4ncnc4N3)CC2)c1	0.4	-0.8	-6.3	-25.1
O=C(CCCc1c[nH]c2ccccc12)N1CCN(C(=O)c2ccc(Cl)cc2Cl)CC1	7.3	1.6	3.1	6.3
CC(OC(=O)C(c1ccccc1)c1ccccc1)C(=O)Nc1ccc(N2CCOCC2)cc1 (stereo not given)	-11.5	0.9	3.4	-2.3
Cc1sc(NC(=O)c2ccc(S(=O)(=O)N(C)Cc3ccccc3)cc2)c(C(N)=O)c1C	-45.6	-18.7	-15.1	31.3*
O=C(NCCc1ccccc1)c1cn2cc(Cl)ccc2n1	0.0	3.8	-0.5	-0.1
N#Cc1cccc(CN2CC[C@H](c3nnc(-c4cccnc4)o3)C2)c1	6.3	13.3	0.9	53.7*
CCCc1nc2sc3c(NCCCN4CCOCC4)ncnc3c2c2c1CCC2	-44.0	84.0*	-11.8	5.6
CCOc1ccccc1NC(=O)CN1c2ccc(F)cc2-c2ccccc2S1(=O)=O	18.6	-5.5	4.3	7.9
CC(C)C1Nc2ccc(C(=O)NCc3ccccc3)cc2NC1=O (stereo not given)	-7.4	0.1	36.3*	0.0
Cc1ccc(CNC(=O)Cn2c(=O)cc(-c3nc(C)no3)c3ccccc32)cc1	-7.4	-6.4	42.2*	6.3
FC(F)(F)c1cccc(-c2nc(-c3ccccn3)no2)c1	10.4	6.2	3.0	-0.3
Cc1nn(-c2nc3ccccc3[nH]2)c2c1C(c1cccc(F)c1)CC(=O)N2 (stereo not given)	-3.6	-8.3	-1.8	19.5
Nc1c(C(=O)Nc2ccc3c(c2)OCO3)sc2nc(-c3cccnc3)ccc12	-2.5	32.9*	61.1*	-26.9
COc1ccc(-c2cc(C(F)F)n3ncc(C(=O)NC(C)c4ccc(C(C)C)cc4)c3n2)cc1 (stereo not given)	26.3	-6.2	11.7	24.4
COc1ccc(-c2nc3[nH]c(=O)cc(NC(=O)Cc4ccccc4)n3n2)cc1	-110.7	-50.4	-59.9	59.8*
COc1ccccc1Cc1cc(C(=O)N2CCC[C@]3(C)NC(=O)CCC[C@H]23)ccn1	-11.0	0.0	1.8	14.9
SMILES	USP30 inh	USP28 block	USP17 inh	USP8 block
CNC(=O)[C@@]12CCC3(CCN(S(=O)(=O)c4cccc(OC)c4)CC3)[C@@H]1CN(C)C2	8.4	-5.1	-11.8	-3.3
O=C(c1ccco1)N(Cc1ccccc1Cl)c1ccccn1	15.7	10.6	2.0	1.3
Cc1cccc(NC(=O)Cc2nnc3c(-c4nc(C5CC5)no4)cccn23)c1	-432.0	-139.5	-179.6	82.8*
Cc1ccc(NC(=O)c2ccc(Nc3nnc(C)c4ccccc34)cc2)cc1	7.6	75.3*	52.1*	12.9
Cc1oc(-c2cccc(Cl)c2)nc1CNS(=O)(=O)c1ccccc1	27.7	18.7	6.9	13.3
COc1cc(C(=O)Nc2nc3ccc(S(=O)(=O)N4CCCC4)cc3s2)cc(OC)c1OC	-67.3	-22.2	40.4*	-7.7
Cc1ccc(CNC(=O)Cn2c(C)cc(-c3nnc(C)o3)c2C)cc1	7.3	5.1	30.3*	-2.3
COCCN1C(=O)c2ccccc2C(C(=O)Nc2cc(C)ccn2)C1c1cccs1 (stereo not given)	33.2*	7.3	9.3	15.6
Cc1ccc(NC(=O)Cn2cc(S(=O)(=O)N3CCCC3)ccc2=O)cc1	-10.8	9.6	52.4*	14.2
O=C(Nc1ccc2c(c1)OCO2)c1cc(-c2ccncc2)nc2ccccc12	-38.8	-1.0	14.8	35.0*
COc1ccc(-c2cnnn2-c2ccc(NC(=O)c3c(F)cccc3F)cc2)cc1OC	82.8*	4.5	/	6.1
CCCCc1nc2sc3c(NCCCO)ncnc3c2c2c1COC(C)(C)C2	-0.1	-7.3	46.4*	-2.9
COc1ccc2c(c1)CCc1cc(C(=O)OCC(=O)c3ccccc3)sc1-2	-70.4	-34.1	-15.1	-52.7
Cc1cccc(NC(=O)c2cc3ccccc3c(=O)s2)c1	/	/	69.2*	32.8*
O=[N+]([O-])c1cccc(-c2nnc(Cc3cc(F)cc(F)c3)o2)c1	8.1	15.3	-20.2	-117.6
C=Cc1ccc(Cn2cc(S(=O)(=O)N3CCOCC3)ccc2=O)cc1	-43.9	14.2	56.9*	13.2
O=C(NCCc1ccccc1)N1CC[C@@H]2CNS(=O)(=O)[C@@H]2CC1	19.4	9.7	4.2	-28.4
CC(C)(C)c1cc(C[C@@H]2C[C@H](NC(=O)N3CCOCC3)C2(C)C)no1	69.4*	15.6	39.2*	22.7
COc1ccccc1NC(=O)Cn1cc(C(=O)c2ccc(C)cc2)c(=O)c2cc(C)ccc21	24.5	6.2	15.0	16.5
O=C(Nc1cnn(-c2ncc(N3CCCCC3)cn2)c1)C1CCOC1 (stereo not given)	-91.8	-19.4	-14.7	-10.9
CCN1CCc2nc3ccccc3c(C(=O)Nc3ccc(F)cc3)c2C1	-245.5	-56.3	-69.4	-24.1
c1ccc(-c2cc3c(NCc4ccccn4)ncnc3s2)cc1	26.2	26.3	35.1*	20.8
O=c1ccc(-c2noc(-c3n[nH]c4ccccc34)n2)c[nH]1	-194.5	-77.0	-26.8	56.0*
CCc1ccccc1NC(=O)CN1CC[C@@H]2[C@@H](c3ccccc3)N(C)C[C@]2(NC(C)=O)C1	-6.3	4.6	1.9	-0.5
CC(NC(=O)CN1CCN(Cc2ccc(F)cc2)C1=O)c1ccccc1 (stereo not given)	9.2	9.3	5.4	14.2
Cc1ccc(Cl)cc1-n1ncc2c1ncn1nc(C3CCCCC3)nc21	24.3	15.1	34.2*	70.0*
O=C(Nc1sc2c(c1-c1nc3ccccc3[nH]1)CCCC2)c1ccccc1[N+](=O)[O-]	-16.3	-4.2	1.4	31.9*
Cc1ccc2[nH]c(=O)c(-c3noc(-c4ccc([N+](=O)[O-])cc4)n3)cc2c1	42.3*	10.2	47.9*	-2.9
CC(=O)c1ccc(N2CCN(C(=O)CCc3nnc4n(CCCOC(C)C)c(=O)c5ccccc5n34)CC2)cc1	-8.5	-3.3	-15.2	-5.4
